From PubChem BioAssay
RN4220 kill – growth inhibition of S. aureus RN4220, primary screen, OD600 | 330,000 compounds, 0.33% hits | inhibition, % (test concentration not listed) | 16 h | AID 1259311, 2017; in the data active = inhibition above about 85%;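 note: plate controls were untreated cells for no effect and reference antibiotic for full effect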
Mtb hypoxia inh – PubChem AID 1159583; M. tuberculosis hypoxia-regulated fluorescent reporter, fluorescence; fluorescence inhibition, % (no concentration beside the values); 300,000 compounds, 0.1% hits; in the data active = fluorescence inhibition mostly above about 23%, no sharp cut-off; inactive = mostly below about 17%
Mtb bLac sens – beta-lactam sensitization of Mtb H37Rv, H37Rv. 330,000 compounds, 0.27% hits. M. tuberculosis H37Rv growth with meropenem, percent inhibition. inhibition, % at 25 µM; call rule not given here;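 note: growth measured after seven days incubation then overnight dye step; 0% = bacteria only wells and 100% = bacteria with antibiotic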
ugtP null kill – growth inhibition of ugtP-null S. aureus, primary screen, RN4220 ugtP deletion, OD600; 16 h; 330,000 compounds, 0.54% hits; growth inhibition, % (concentration not given with the values); in the data active = growth inhibition above about 68%;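 note: plate controls were untreated wells for no effect and antibiotic for full effect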
Starred values were filed as active, the others as inactive; u = inconclusive; x = not tested or not shown; ! = not confirmed by another sample. This is a sample that favours compounds with a hit; in the whole collection about 0.61% have one here.

SMILES	RN4220 kill	Mtb hypoxia inh	Mtb bLac sens	ugtP null kill
COCCN(C(=O)COC(=O)c1nc(Cl)ccc1Cl)c1c(N)n(Cc2ccccc2)c(=O)[nH]c1=O	-2	-4	-4	-3
CS(=O)(=O)N1CCN(c2ccc(NC(=S)NC(=O)c3ccc4c(c3)OCO4)cc2)CC1	7	-2	-3	93*
Cc1ccc(C(=O)NN=C2CCSC2)cc1[N+](=O)[O-]	1	0	x	4
CN(CC(=O)Nc1ccccc1Br)C(=O)c1ccccc1Sc1ccccc1C#N	9	25*	x	1
O=S1(=O)CCOCC(CC2CCCCC2)N1Cc1cccc(F)c1 (configuration not stated)	14	21	x	23
CCCC1CCC(c2ccc(C(=O)NN)cc2)CC1 (configuration not stated)	-12	8	-1	98*
Cc1cccc(N=Cc2[nH]c3ccc(Br)c(Cl)c3c2O)c1	35	19	-2	100*
CCC(C)C1CN(C(CN2CCCC2CN2C(N)=NCC2Cc2ccccc2)C(C)C)C(=N)N1CCCC1CCCC1 (configuration not stated)	100*	x	x	100*
N=C1SCC(=O)N1c1ncc(Cc2ccccc2Cl)s1	93*	17	x	89
O=C(Nc1nnc(-c2ccc(Cl)cc2)o1)c1nc2ccccc2s1	100*	6	96	99*
COc1cc(C=NNC(=O)c2nonc2C)ccc1O	-6	-13	x	0
CCCCCCn1c(=O)c(C(=O)Nc2nc(CC(=O)OCC)cs2)c(O)c2ccccc21	43	x	99	21
Cc1nc2ccccc2cc1C(=O)NN=Cc1ccccc1[N+](=O)[O-]	3	2	x	1
CN(C)C(=O)C[n+]1ccc(/C=N/O)cc1	x	x	-3	x
Cc1nnc(SCC2=C(C(=O)O)N3C(=O)C(NC(=O)Cn4nc(C(F)F)cc4C)C3SC2)s1 (configuration not stated)	100*	x	47	101*
COc1ccc(-c2ccc3c(c2)S(=O)(=O)c2cccc(C(=O)NCC4CCCO4)c2C3=O)cc1OC (configuration not stated)	11	3	x	9
Cc1ccc(/C=C2\C(=O)Nc3ccccc32)o1	60	-4	100	100*
CCCCC1SC(=NN=Cc2ccc(OC)cc2)N(Cc2ccc(OC)cc2)C1=O (configuration not stated)	-4	20	x	23
COc1ccc(S(=O)(=O)N(C)CC2Oc3c(NC(=O)Nc4c(C)noc4C)cccc3C(=O)N(C(C)CO)CC2C)cc1 (configuration not stated)	8	1	x	11
O=C(COC(=O)c1ccc([N+](=O)[O-])o1)Nc1ccc(F)cc1	11	35*	64	6
CC(=O)NN=Cc1cccc(OC/C=C/c2ccccc2)c1	8	16	x	-10
CC(CS)C(=O)N1CCCC1C(=O)O (configuration not stated)	4	12	x	-1
CCC1CCCCN1S(=O)(=O)c1ccc(C(=O)Nc2nnc(-c3ccccc3Cl)o2)cc1 (configuration not stated)	99*	5	94	98*
CCOC(=O)c1sc(NC(=O)Nc2cccc(Cl)c2)cc1C	92*	-3	7	88*
C[n+]1c(-c2ccccc2)c2cc(N)ccc2c2ccc(N)cc21	37	x	100	98*
SMILES	RN4220 kill	Mtb hypoxia inh	Mtb bLac sens	ugtP null kill
CCN(CCNS(=O)(=O)c1ccc2[nH]c(=O)sc2c1)c1ccccc1	-14	6	0	99*
O=C(ON=Cc1ccc(Br)cc1)c1ccc(F)cc1	8	4	x	3
Brc1ccc2[nH]c3c(N4CCc5ccccc5C4)ncnc3c2c1	72	-4	99	97*
CCCc1ccc(-c2cc(C(=O)NN=Cc3ccc([N+](=O)[O-])o3)c3ccccc3n2)cc1	108*	x	x	99*
CCc1n[nH]c(=S)n1N=Cc1ccc(-c2ccc(Br)cc2)o1	3	9	x	1
CCOc1ccc(-c2ccc(/C=C3/C(=N)N4C(C)=CSC4=NC3=O)o2)c([N+](=O)[O-])c1	11	5	8	100*
COc1ccc2c(c1)-c1c(sn(-c3ccccc3)c1=S)C(C)(C)N2	12	8	-1	81
COc1cc2c(cc1NC(=O)CCC(=O)O)oc1ccccc12	4	13	2	1
c1ccc(CNc2nc(NCc3ccccc3)c3ccccc3n2)cc1	92*	-2	94	101*
O=C(NN=Cc1cccc(F)c1)c1c(O)c2ccccc2[nH]c1=O	99*	-2	x	100*
O=C(NCc1nc2ccccc2[nH]1)C1=CC(c2csc3ccccc23)CC(OCc2ccc(CO)cc2)O1 (configuration not stated)	-2	20	x	13
CCc1ccc(OCC(=O)Nc2cccc3c2CCCC3)cc1	25	6	47	99*
CCCn1nnc(NC(=O)c2ccccc2Cl)n1	2	-1	1	13
O=C(c1c(O)c2ccccc2oc1=O)C1CCCCC1	48	-3	-5	22
COc1ccc(-c2csc(NC(=O)c3ccccc3NS(=O)(=O)c3ccc(F)c(F)c3)n2)cc1	89*	-5	-5	85
NS(=O)(=O)c1cccc(NC(=O)COC(=O)c2ccc(S(=O)(=O)N3CCOCC3)cc2)c1	2	12*	x	0
c1ccc(-c2sc3ccccc3c2-c2ccc(OCCN3CCCCC3)cc2)cc1	-3	11	48	22
CC(=O)c1c(O)cc(O)c(C(C)=O)c1O	86*	x	-4	89*
O=C(c1ccc(O)c(Br)c1)c1cc(Br)ccc1O	77	2	x	84*
CCOC(=O)Cc1csc(NC(=O)c2c(O)c3ccccc3n(CCC(C)C)c2=O)n1	96*	19	100	100*
CCCCCCCn1c2c(c(=N)c3c1CCC3)CCCC2	11	x	x	99*
CCOc1ccccc1C=C1SC(=S)NC1=O	95*	8	x	97*
CCOc1cc(CNCc2ccncc2)cc(Br)c1OCc1ccccc1F	4	12	85	92*
CCC(=O)NC(c1cccs1)c1cc([N+](=O)[O-])c2cccnc2c1O (configuration not stated)	96*	3	5	98*
O=C(Cc1ccc(Cl)cc1)Oc1cccc2cccnc12	8	0	100	89*
SMILES	RN4220 kill	Mtb hypoxia inh	Mtb bLac sens	ugtP null kill
O=C(CCC1CCCC1)c1c(O)c2ccccc2oc1=O	100*	1	99	100*
CC(=O)C(=NNc1ccc(Cl)cc1Cl)Sc1cccc2cccnc12	6	8	x	85*
CC(N=Nc1nc2ccccc2s1)=NNc1ccccc1O	13	10	x	24
O=C(O)CCCCCN1C(=O)/C(=C/c2cn(-c3ccccc3)nc2-c2cccs2)SC1=S	45	8	x	78
Cc1cc(C)c(OC2(c3ccccc3)OC(=O)c3ccccc32)c(C)c1 (configuration not stated)	-3	16	-4	85*
N#CC(N=Nc1ccccc1O)=NNc1ccccc1O	13	11	x	-14
CC(/C=C1\SC(=S)N(CCC(=O)Nc2cccc(C(=O)O)c2)C1=O)=C\c1ccccc1	78	1	0	86*
Cc1cc(C(F)F)nn1CC(=O)N1CCSCC1	0	7	-13	-1
